Compound activity: PubChem, several laboratories
Arbovirus anti – blocks arbovirus infection. inhibition, % at 10 µM. arbovirus infection cell-based antiviral screen. 200,000 compounds, 0.37% hits; in the data active = inhibition above about 30%
CHOP inh – blocks CHOP induction under ER stress; CHO-K1 CHOP-promoter luciferase, tunicamycin-induced, 15-18 h; inhibition, % at 10 µM; 220,000 compounds, 3.8% hits; AID 2732;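 active = compounds that reduced the stress-induced luciferase reporter signal by more than about 70% of percent inhibition, limit read from the data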
WT yeast gro inh – growth inhibition of WT yeast, mitochondrial fusion screen. inhibition, % at 10 µM. 190,000 compounds, 2.1% hits. mitochondrial fusion phenotypic screen, WT strain. AID 1362; in the data active = inhibition above about 58%; tested in S. cerevisiae
Lmaj promast – inhibitors of Leishmania major promastigote growth; Leishmania major promastigotes, resazurin fluorescence viability; inhibition, % at 10 µM; 200,000 compounds, 9% hits; in the data active = inhibition above about 50%;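 note: promastigotes grown with compound for 44 hours at 28 °C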
Of the large screens only hits and unclear results are named; the others gave an inactive call. The list is not random: actives were taken first. Their share in the collection is about 12%.

O=[N+]([O-])c1ccc2nc(-c3ccc(OC(F)F)cc3)cn2c1	none
COc1cc(C(=O)Nc2cccc(S(=O)(=O)N3CCCC3)c2)cc(OC)c1C	none (no result: Arbovirus anti, WT yeast gro inh, Lmaj promast)
Cc1ccc2c(c1)sc1nc(=O)n(-c3ccc(Cl)cc3)c(=O)n12	CHOP inh 80
CCOC(=O)c1ccc(N=Nc2c(C)c(C#N)c(O)[nH]c2=O)cc1	none
COc1ccccc1N1CC(O)=C(c2nc3ccccc3c(=O)[nH]2)C1=N	Lmaj promast 99
CN1CN(C)C(c2ccncc2)=C1c1ccncc1	none (no result: Arbovirus anti, WT yeast gro inh, Lmaj promast)
CCn1c(/C=C/N(C)c2ccccc2)[n+](CC)c2ccc(Cl)cc21	Lmaj promast 100
O=C(Nc1ccc(S(=O)(=O)N2CCCCC2)cc1)c1ccc(CN2CCc3ccccc3C2)cc1	CHOP inh 79.9, Lmaj promast 99.1
O=C(N/N=C(\c1ccccc1)c1ccccn1)c1cccc([N+](=O)[O-])c1	Lmaj promast 100
ClC1=C(Cl)C(Cl)=C(Cl)C1=C/C=C/c1ccccc1	CHOP inh 94.6 (no result: Arbovirus anti, WT yeast gro inh, Lmaj promast)
COc1ccc(OCCOC(=O)c2nc3nccc(C)n3n2)cc1	none
O=C(/C=C/c1ccc(F)cc1)c1ccccc1Br	Lmaj promast 94
CC1=C(C(=O)OCC(C)C)[C@]23C(=O)c4ccccc4[C@@]2(O1)OC(N)=C3C#N	none
O=C(O)CCn1cc(/C=C/C(=O)c2ccc(Cl)cc2)c(-c2ccc(Br)cc2)n1	Arbovirus anti 46
Cc1ccc(-c2cc(C(=O)N/N=C/C(Br)=C/c3ccccc3)n[nH]2)o1	WT yeast gro inh 61
CCN(CC)CCCNC(=O)c1cc2c(Cl)nc3ccccc3c2s1	Lmaj promast 98
CC(=O)N1CCN(C(=O)COc2ccccc2C(=O)Nc2ccccc2)CC1	none
CC(C)N=C1NN=C(c2ccc(F)cc2)CS1	none
Cc1oc2ccc(O)c(CN3CCOCC3)c2c1C(=O)c1ccc(Cl)cc1	CHOP inh 71, Lmaj promast 52
COc1ccc(-c2cc(C(F)(F)F)nc(-n3ccnc3C)n2)cc1	none
O=C(c1ccccn1)N1N=C2/C(=C/c3ccccc3)CCCC2C1c1ccccc1 (centres undefined)	Lmaj promast 94
Cc1cc(C(=O)CCl)c(C)n1CCc1ccccc1	Lmaj promast 100
CCNC(=S)N=Nc1c(O)[nH]c2ccc(C(C)C)cc12	Lmaj promast 77.6
COc1ccc(N2C(=O)C(CC(N)=O)N(NC(=O)c3cccc(OC)c3)C2=S)cc1 (centres undefined)	none
COc1ccc(NC(NC(=O)c2ccc(OC)cc2)C(Cl)(Cl)Cl)cc1 (centres undefined)	none
O=C(COC(=O)CCc1nc2ccccc2s1)NC(=O)NCc1ccco1	none
COc1ccc(N2C(=O)CC(Sc3nc(C)cc(C)c3C#N)C2=O)cc1 (centres undefined)	none
CC(=O)NC(=S)NNC(=O)COc1ccc([N+](=O)[O-])cc1	none
O=C(Nc1ccc(Cl)cc1)Nc1cccc2nsnc12	CHOP inh 73.0 (no result: Arbovirus anti, WT yeast gro inh, Lmaj promast)
CCOC(=O)c1sc2nc(CN3CCCCC3)nc(Cl)c2c1C	none
O=C1OCC2=C1C(c1ccccc1)CC(=O)N2c1ccc(F)cc1 (centres undefined)	none
O=C(/C=C/c1ccccc1)NC(=S)Nc1ncccn1	none (no result: Arbovirus anti, WT yeast gro inh, Lmaj promast)
Cc1nc2c3ccccc3n(Cc3ccccc3F)c2s1	Lmaj promast 56
CCc1ccc(NC(=O)c2ccc(F)c(S(=O)(=O)N(CC)c3ccccc3)c2)cc1	CHOP inh 77.3
c1ccc(-c2cc3ccccc3nc2N2CCCC2)cc1	none
COc1ccc(Nc2nc(-c3c[nH]c4ccccc34)cs2)cc1	Lmaj promast 85
CN(C)Cc1ccccc1Sc1ccc(O)cc1O	none
COc1cc(C)c(C(C)C)cc1S(=O)(=O)NCCCn1ccnc1	none
C=C(C)C1CC=C(C)/C(=N/NC(=O)c2cccc([N+](=O)[O-])c2)C1 (centres undefined)	Lmaj promast 100
O=C(Nc1nnc(-c2cccs2)o1)c1cccc(Oc2ccccc2)c1	CHOP inh 84, Lmaj promast 52
Cc1ccc(Cl)cc1N(Cc1ccc(C(=O)NCc2cccnc2)cc1)S(=O)(=O)c1ccccc1	Lmaj promast 83
O=C(CCl)N(C/C=C/c1ccccc1)c1ccc2c(c1)OCCO2	Lmaj promast 76.1
CCOC(=O)CSc1ccc(-c2nc3cc(C)c(C)cc3[nH]2)cn1	Lmaj promast 57
Cc1ccc(-c2nc3ccccc3s2)cc1NC(=S)NC(=O)c1ccccc1	none
COc1cccc(NS(=O)(=O)c2nc3nc(C)cc(C)n3n2)c1	none
CCOC(=O)c1cnc2ccc(C)cc2c1NCCO	none
